# Compounds with a hit are over-represented: about 21% of the library has one in this group of screens.
# Pf growth 96h – Primary qHTS for delayed death inhibitors of the malarial parasite plastid, 96 hour incubation. AID 504834, 2011. P. falciparum luciferase reporter growth, 96 h. 6.9% of 320,000 active. Potency, µM (doses to about 28.7 µM), hits mostly inhibitors
#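 Parasite growth measured via integrated firefly luciferase reporter in P. falciparum. Infected erythrocytes at 2% hematocrit, 0.05% parasitemia final were treated 96 hours at 37 C under 5% CO2, and luminescence was read.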
# Pf growth 48h – Primary qHTS for delayed death inhibitors of the malarial parasite plastid, 48 hour incubation; Potency, µM (doses to about 28.7 µM), actives largely listed as inhibitors; P. falciparum luciferase growth in erythrocytes, 48 h; 5.9% of 310,000 active
#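 Erythrocytes infected with P. falciparum carrying an integrated firefly luciferase reporter (2% hematocrit, 0.1% parasitemia final) were exposed to compounds in RPMI 1640 with 0.5% Albumax at 37 C, 5% CO2. Growth inhibition was scored as reduced luminescence.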
# Shiga toxin inh – A qHTS for Small Molecule Inhibitors of Shiga Toxin; inhibition, % at 38.7 µM; 9.2% of 290,000 active; Vero cells, Shiga toxin protein synthesis inhibition reporter; in the data active = inhibition mostly above about 28%, no sharp cut-off; inactive = mostly below about 43%
# SARS PLP yeast – qHTS of Yeast-based Assay for SARS-CoV PLP; S. cerevisiae expressing SARS-CoV PLpro, growth rescue; Potency, µM (titrated, usually from 32.9 µM), most hits filed as activators; 0.19% of 330,000 active; calls by dose curve; also: nearly all actives have a fitted effect of over 55% in size
# NS1 function inh – qHTS Assay for Inhibitors of Influenza NS1 Protein Function; 0.4% of 270,000 active; Potency, µM (series often up to 46.1 µM); AID 2326, 2010; calls by dose curve; also: actives are rising curves; nearly all actives have a fitted effect of over 50% in size
#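 Read-out: OD600 growth recovery of NS1-expressing budding yeast. Cells grown overnight at 30C in -URA glucose medium, washed, resuspended and diluted 1:100 in 2% galactose assay medium, pH 6.0. Same strain lacking NS1 served as positive control.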
# Cycloheximide cs – Cycloheximide Counterscreen for Small Molecule Inhibitors of Shiga Toxin | cell reporter, cycloheximide protein synthesis inhibition counterscreen | max response, % | 12% of 300,000 active; in the data active = max response mostly above about 13%, no sharp cut-off; inactive = mostly below about 14%; also: read at 38.3 µM for the half of the compounds with a filed dose
# Hits are given with their value; - = inactive; ? = inconclusive; . = no result given; + = active, no number; ! = not confirmed by another sample; [ ] = dose if it differs, or a comment. Unless noted, calls follow the shape of the dose curve; as a rule, active = well fitted inhibition curve with a large enough effect; inconclusive = small, poorly fitted or top-dose-only effect, or another doubt; inactive = no such curve, though single readings can be large or run the other way.
SMILES,Pf growth 96h,Pf growth 48h,Shiga toxin inh,SARS PLP yeast,NS1 function inh,Cycloheximide cs
CCn1c2c(c(=N)c3c1CCC3)CCC2,0.19µM,0.47µM,-,-,-,-
CCN1CCN(c2nnc(-c3ccc(C)cc3)c3ccccc23)CC1,-,-[0.00184 µM],-,-,-,-
CCOC(=O)C1(Cc2cccc(Cl)c2)CCCN(C(=O)CCOC)C1 (configuration not stated),-,-,-,-,-,12.6
CCOc1cc(/C=C/C(=O)OCC(=O)NC2CCS(=O)(=O)C2)ccc1OCc1ccccc1 (configuration not stated),-,-,-,-,.,-
C/C(=N/NC(=O)c1ccco1)c1ccc(NC(=O)c2ccc(Br)o2)cc1,-,-,95.8,-,-,61.6
Cc1c(C(=O)c2ccc(F)cc2)c2ccccn2c1CCc1ccccn1,4.15µM,-,-,-,-,-
Cc1nc(N=Nc2ccc(O)cc2)n[nH]1,-,-,53,-,-,20
CC(=O)c1cccc(NC(=O)COc2ccc(S(=O)(=O)N3CCCCC3)cc2)c1,-,?,-,.,-,-
COc1ccc(-c2nc(-c3ccc(NC(=O)c4ccc(Br)o4)cc3)no2)cc1OC,?,?,46,-,-,29
CC(=O)O[C@@]12CO[C@@H]1C[C@H](OC1OCC(O)C(O)C1O)[C@@]1(C)C(=O)[C@H](O)C3=C(C)[C@@H](OC(=O)[C@H](O)[C@@H](NC(=O)c4ccccc4)c4ccccc4)C[C@@](O)([C@@H](OC(=O)c4ccccc4)C12)C3(C)C (some centres not stated),0.037µM,?,-,-,-,-
O=C(Cn1cc(C(=O)C(F)(F)F)c2cc(Br)ccc21)N1CCOCC1,-,-,-,-,-,-
CCOC(=O)N1CCN(Cc2nc3cc(NC(=O)c4cccs4)ccc3n2C)CC1,-,?,-,-,-,-
CCOC(=O)Cc1csc(NC(=O)c2ccc(N3CCOCC3)cc2[N+](=O)[O-])n1,-,-,.,-,.,.
CC(=O)c1cccc(NC(=O)CCOc2ccccc2)c1,-,-,50.7,-,-,24.9
CCOC(=O)c1ccc(N2CN(CC)CNC2=S)cc1,-,-,-,10µM,-,-
O=C(COC(=O)/C(=C/c1cccs1)c1cccs1)NC(c1ccccc1)c1ccccc1,?,?,-,-,-,-
CCCCC(=O)NS(=O)(=O)c1ccc(NS(C)(=O)=O)cc1,-,-,-,-,-,-
N/C(=N\OC(=O)c1ccccc1Cl)c1cccnc1,-,-,61.2,-,-,37.8
CCN(C(=O)CSC1=Nc2ccccc2C2CC=NN12)C1CCS(=O)(=O)C1 (configuration not stated),?,-,-,-,.,-
Cc1csc(SCC(=O)c2cc(C)n(Cc3cccs3)c2C)n1,.,-,31.6,-,-,16.8
COc1ccc(CN(C)C(=O)c2ccc(NC(=O)CC3SC(N4CCCC4)=NC3=O)cc2)c(OC)c1OC (configuration not stated),5.86µM,?,.,-,.,.
Cc1ccc(N(CC(O)CON=C2c3ccccc3-c3ccccc32)S(C)(=O)=O)cc1 (configuration not stated),?,?,-,.,-,-
O=C(Nc1ccccn1)c1cc(-c2ccc(Cl)s2)nc2ccccc12,?,?,.,-,.,.
O=C1CCCC2=C1C(c1ccncc1)Nc1ccccc1N2 (configuration not stated),10µM,.,-,-,-,-
O=C1/C(=C/c2ccc(O)c(O)c2)SC(=S)N1Nc1ccccc1,-,?,-,-,.,-
SMILES,Pf growth 96h,Pf growth 48h,Shiga toxin inh,SARS PLP yeast,NS1 function inh,Cycloheximide cs
CCOC(=O)C1C(c2ccc(C(=O)O)cc2)NC(=O)NC1(O)C(F)(F)F (configuration not stated),-,-,-,-,-,-
Cc1c(NC(=O)/C=C/c2cn(-c3ccccc3)nc2-c2ccc(F)cc2)c(=O)n(-c2ccccc2)n1C,9.3µM,-,-,-,-,-
COc1cc([C@@H]2CC=C(C(=O)O)[C@H](c3ccc(Cl)cc3)N2S(=O)(=O)c2ccc(C)cc2)cc(OC)c1OC,9.3µM,9.3µM,.,-,.,.
C[n+]1ccccc1/C=N/O,?,-,-,-,-,-
COc1ccccc1CNCc1ccc(OC)c(OC)c1OC,10µM,-,-,-,-,-
Cc1ccc(/C(O)=C2/C(=O)C(=O)N(CCCn3ccnc3)C2c2ccccn2)cc1 (configuration not stated),?,-,-,-,-,-
CCOC(=O)/C=C/C(=O)OCC(=O)Nc1ccc([N+](=O)[O-])cc1,-,-,-,-,-,17
Cn1c(=O)c(-[n+]2ccccc2)c([O-])c2ccccc21,-,.,-,?,-,-
CCOc1ccc(NC(=O)C(CC(=O)O)Cc2ccc(Br)cc2)cc1 (configuration not stated),9.28µM,-,-,-,-,-
O=C(CS(=O)(=O)c1cn(CC(=O)N2CCOCC2)c2ccccc12)Nc1ccccc1F,-,-,-,?,-,-
O=C(NC(Cc1ccccc1)C(=O)N1CCC2(CC1)OCCO2)C1CCCCC1 (configuration not stated),.,-,-,-,-,-
CCCCCCN(C(=O)CCCCCN1C(=O)NC(c2cccc([N+](=O)[O-])c2)C(C(=O)OCc2ccccc2)=C1C)C(C(=O)NCCCC)c1ccc(OCC(=O)OC)c(C(=O)OC)c1 (configuration not stated),5.2µM,?,-,-,?,-
Cc1cc(NC(=O)NCc2ccccc2)c(=O)n(Cc2ccccc2F)c1,?,-,-,-,-,-
CC(=O)Nc1ccc(C(=O)CSc2nccc(=O)[nH]2)cc1,-,-,-,-,.,-
COc1ccc(C2=N[C@H](c3ccccc3)CO2)cc1,.,.,+,.,.,-
COc1ccc(CCN2CC(C(=O)NCCN3CCOC3=O)CCC2=O)cc1 (configuration not stated),-,-,-,-,-,-
O=C(NC(=S)N1CCCC1)c1ccccc1F,-,-,.,-,.,.
C=CC[C@H](CC(=O)NCCO)C(=O)N[C@H](COC(=O)[C@H](CC=C)CC(=O)OC(C)(C)C)Cc1c[nH]c2ccccc12,.,.,.,-,.,.
COc1ccccc1Nc1nc(C)cs1,?,-,85!,-,-,22!
CC(C)(C)C(=O)/C(=C\c1ccc([N+](=O)[O-])cc1)n1cncn1,?,12µM,-,-,-,-
COC(=O)c1cc2c(-c3ccccc3)c(C)c3ccccn3c-2c1C(=O)OC,?,.,-,-,-,-
O=C(C1CC12CCCC2)N1CCC(CO)(Cc2ccccc2Cl)CC1 (configuration not stated),-,-,-,-,-,-
O=C1CCCN1c1ccc(C(=O)N(Cc2nnc(-c3ccc(Cl)cc3)o2)C2CC2)cc1,-,-,.,-,.,.
O=C(CCn1nnc2ccccc21)Nc1nnc(COc2ccc(F)cc2)s1,9.3µM,-,-,-,-,-
CCCn1c2ccc(F)cc2c2nnc(NN)nc21,-,?,-,-,.,-
SMILES,Pf growth 96h,Pf growth 48h,Shiga toxin inh,SARS PLP yeast,NS1 function inh,Cycloheximide cs
CC(=O)c1ccc(-c2nnc(CCC(=O)N(C)Cc3c(C)nc4ccccn34)o2)s1,?,-,-,-,-,-
CC(C)CCOc1ccc(CO[C@@H]2[C@H]3OC(C)(C)O[C@H]3O[C@@H]2C(O)CO)cc1 (some centres not stated),-,?,-,-,-,-
Cc1c(C)c2c(c(C)c1O)CCC(C)(COc1ccc(CC3SC(=O)NC3=O)cc1)O2 (configuration not stated),6.01µM,?,-,.,.,-
COCCNc1nc(C)c(C(C)=O)s1,-,-,-,-,-,-
N#CCc1nn(-c2ccc(Cl)cc2)c(N)c1C#N,13.1µM,-,-,-,-,-
COc1ccccc1OCCOCCOc1ccc(C)cc1[N+](=O)[O-],?,-,-,-,-,-
COc1ccc(-c2ccnc(-c3ccc(O)cc3)n2)cc1,-,-,-,-,.,24.5
CC1CCCCC1NS(=O)(=O)c1ccc(S(=O)(=O)N2CCN(CCC#N)CC2)cc1 (configuration not stated),-,13.1µM,-,-,-,-

# High-throughput results from PubChem BioAssay.
